From PubChem
Shown are actives, neighbours in structure and some others; about 7.4% of the full set was active somewhere.
NPC1 promoter act: qHTS Assay for NPC1 Promoter Activators | Potency, µM (highest dose often 9.22 µM), actives largely listed as activators | hit rate 2.4% among 320,000 | Huh7 NPC1 promoter luciferase reporter, 24 h; also: nearly all actives have a fitted effect of over 60% in size
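Luminescence from an NPC1 promoter-driven luciferase reporter in stably transfected Huh7 cells was measured after 24 h compound treatment at 37 °C, followed by 10 min ambient incubation with luciferase detection reagent.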
Rab9 promoter act: qHTS Assay for Rab9 Promoter Activators; Potency, µM (highest dose often 9.22 µM), actives largely listed as activators; Huh7 Rab9 promoter-luciferase reporter, luminescence, 24 h; hit rate 2.8% among 320,000; AID 485297, 2010; also: nearly all actives have a fitted effect of over 60% in size
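Measured in stably transfected Huh7 cells bearing a Rab9 promoter–luciferase construct: 24 h compound treatment at 37 °C, followed by luminescence detection.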
ELG1 genotox: qHTS screen for small molecules that induce genotoxicity in human embryonic kidney (HEK293T) cells expressing luciferase-tagged ELG1. HEK293T ELG1-luciferase reporter, luminescence, 16 h. Potency, µM (series often up to 46 µM), most hits filed as activators. hit rate 1.3% among 330,000. AID 504466, 2011; also: nearly all actives have a fitted effect of over 60% in size
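DMSO vehicle served as control against compound-treated ELG1-luciferase HEK293T cells; exposure lasted 16 hr at 37 °C and 5% CO2, followed by ONE-Glo luminescence detection after 30 min.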
SMN2 splice enh: qHTS Assay for Enhancers of SMN2 Splice Variant Expression; HEK293 SMN2-luciferase splicing reporter, luminescence, 30-36 h; Potency, µM (highest dose often 46.1 µM), usual class: activators; hit rate 2.8% among 210,000; AID 1458, 2008; also: nearly all actives have a fitted effect of over 55% in size
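HEK293 cells carry an SMN2 […]–luciferase reporter in which exon 7 inclusion puts luciferase in frame. Cells were plated 10-12 h before compound addition, then incubated 30-36 h at 37C. ONE-Glo luminescence was read; sodium butyrate at 4.5 mM final served as control.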
FLuc counter: qHTS profiling assay for firefly luciferase inhibitor/activator using purifed enzyme and Km concentrations of substrates (counterscreen for miR-21 project); Potency, µM (doses to about 57.5 µM), most hits filed as inhibitors; AID 588342, 2011; purified FLuc, Km substrates, luminescence inhibition; Luciferin 4-monooxygenase (Photinus pyralis), P08659; hit rate 6.9% among 360,000; also: nearly all actives have a fitted effect of over 55% in size
Target sequence (P08659 whole entry, looked up): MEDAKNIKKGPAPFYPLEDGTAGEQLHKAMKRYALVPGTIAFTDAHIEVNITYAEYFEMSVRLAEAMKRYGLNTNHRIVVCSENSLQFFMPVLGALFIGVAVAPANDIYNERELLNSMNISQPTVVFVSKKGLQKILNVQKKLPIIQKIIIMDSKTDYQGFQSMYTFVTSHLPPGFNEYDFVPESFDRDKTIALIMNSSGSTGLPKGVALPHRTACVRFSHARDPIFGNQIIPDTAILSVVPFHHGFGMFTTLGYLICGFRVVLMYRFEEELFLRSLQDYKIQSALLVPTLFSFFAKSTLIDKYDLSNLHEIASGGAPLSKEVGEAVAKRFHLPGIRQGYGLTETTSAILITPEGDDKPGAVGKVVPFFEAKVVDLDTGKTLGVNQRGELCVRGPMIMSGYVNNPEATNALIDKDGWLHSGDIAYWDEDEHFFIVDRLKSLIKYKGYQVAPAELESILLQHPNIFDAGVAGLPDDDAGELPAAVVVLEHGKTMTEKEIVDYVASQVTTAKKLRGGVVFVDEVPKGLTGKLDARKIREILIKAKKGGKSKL
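Biochemical qHTS of compounds, final roughly 60 µM downward over six points, against 10 nM purified firefly luciferase using Km concentrations of substrates (10 uM D-luciferin, 10 uM ATP) in Tris acetate pH 7.5 buffer; luminescence output.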
KinaseGlo FLuc: Counterscreen for Luciferase (Kinase-Glo TM) Inhibition; Potency, µM (top dose mostly 38.3 µM), actives largely listed as inhibitors; hit rate 0.28% among 200,000; Kinase-Glo luciferase, ATP luminescence, 8 min; AID 1379, 2008; also: nearly all actives have a fitted effect of over 60% in size
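Luminescence was the read-out, taken after 8-minute incubation at ambient temperature. Luciferase turned over luciferin with 10 uM ATP in imidazole pH 7.2 buffer containing KCl, MgCl2, Tween 20 and BSA.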
Numbers stand for hits; - = inactive; ? = inconclusive; . = no result shown; [ ] = remark or other dose. Calls follow the shape of the dose curve; as a rule, active = well fitted curve in the direction sought with a large enough effect; inconclusive = small, poorly fitted or top-dose-only effect, or another doubt; inactive = no such curve, though single readings can be large; an effect the other way counts as inactive or inconclusive.

SMILES | NPC1 promoter act | Rab9 promoter act | ELG1 genotox | SMN2 splice enh | FLuc counter | KinaseGlo FLuc
COc1ccccc1N(CC(=O)Nc1cc(C)cc(C)c1)S(C)(=O)=O | . | . | . | - | - | .
CCOc1ccccc1NC(=O)c1ccc2c(Cl)c3c(nc2c1)CCCC3 | . | . | . | - | 2.7µM | .
O=C(NC1CCCCCC1)c1c(O)c2ccccc2[nH]c1=O | 1µM | ? | ? | - | 2.7µM | -
Nn1c(SCc2cn3cc(Cl)ccc3n2)nnc1-c1ccncc1 | - | - | - | - | - | -
O=C(CSc1nnc(-c2csc3c2CCCC3)o1)Nc1ccccc1 | ? | 0.56µM | 0.58µM | 1.8µM | - | -
N#C/C(=N\Nc1ccc(Cl)cc1)C(N)=S | - | - | - | . | 19µM | .
CC(C)(C)c1csc(N/N=C/c2cccnc2)n1 | ? | 3.2µM | ? | ? | 12µM | -
CCOC(=O)c1sc(NC(=O)Nc2ccc(Cl)cc2)cc1C | - | - | ? | - | 6.7µM | -
CC1CCCC2(C1)NC(=S)c1c(sc3c1CCCC3)N2 (stereo not given) | - | - | - | - | 24µM | -
O=C(COc1ccccc1F)c1ccc(O)cc1O | - | - | - | - | ? | -
O=C(CCSc1nc2ccccc2o1)Nc1ccccc1 | - | - | - | . | - | .
Cc1cc(C)c2nc(-n3nc(C)cc3N)cc(C)c2c1 | - | ? | ? | 11.2µM | 1.2µM | -
Cc1ccc(CNC(=O)c2ccc(F)c(S(=O)(=O)N3CCOCC3)c2)cc1 | - | - | - | . | - | .
O=C(Nc1ccc(O)cc1)c1cccc(Oc2ccc([N+](=O)[O-])cc2)c1 | - | - | - | . | - | -
O=C(C1CCC(Cn2c(=O)c3sccc3n(Cc3cccc(F)c3)c2=O)CC1)N1CCOCC1 (stereo not given) | . | . | . | . | - | .
COc1ccc(-c2nn(-c3ccccc3)cc2/C=N/NC(N)=S)cc1OC | - | - | - | - | 5.4µM | -
Cc1ccc(C(=O)Cn2nnc(-c3ccccc3)n2)cc1 | - | - | - | . | 19µM | .
COCC1CCN(C(=O)c2cc(COc3ccc(C)c(C)c3)on2)C1 (stereo not given) | - | - | - | . | - | .
O=C(O)c1ccc(N/N=C/c2ccc(-c3ccccc3Cl)o2)cc1 | ? | ? | 1.83µM | . | 0.675µM | .
CCN(CC)C(=N)/C(C#N)=N/Nc1ccc(C)cc1 | 2µM | 2µM | ? | . | 9.53µM | .
Cc1cc(NC(=O)CSCC(=O)N2CCN(c3cccc(C(F)(F)F)c3)CC2)no1 | - | - | - | . | - | .
Nc1ccc(C#Cc2ccccc2)cc1 | - | - | ? | - | 15.1µM | -
Cc1cccc(CCNC(=O)c2nnc(Cc3ccc(Cl)cc3)o2)c1 | - | - | - | ? | - | -
O=C(NCc1ccco1)c1cc2c(s1)CCCCC2 | 4µM | 1.6µM | 12µM | 14µM | 13µM | -
COc1cc(OC)c(NC(=O)CN2C(=O)CCn3nc(-c4cccn4C)cc32)cc1Cl | . | . | . | . | - | .
SMILES | NPC1 promoter act | Rab9 promoter act | ELG1 genotox | SMN2 splice enh | FLuc counter | KinaseGlo FLuc
O=C(CN1CCN(c2cnn(-c3ccccc3)c(=O)c2Cl)CC1)NC1CCS(=O)(=O)C1 (stereo not given) | - | - | - | . | - | .
Cc1cc(NC(=O)c2cccc(Cl)c2)n[nH]1 | 2.8µM | 2.5µM | ? | . | 19µM | .
CCOC(=O)c1c(NC(=O)Cn2cnc3scc(-c4ccc(C)cc4)c3c2=O)sc(C)c1C | - | - | - | - | - | -
CCCn1nc(C(=O)Nc2ccc(S(=O)(=O)Nc3nccs3)cc2)c2ccccc2c1=O | - | - | - | 7.9µM | - | -
COCC(=O)Nc1c(C(=O)Nc2ccc3c(c2)OCO3)oc2ccccc12 | 3.5µM | 3.2µM | ? | . | - | .
CC1CCc2nc(/C(C#N)=C/c3ccncc3)sc2C1 (stereo not given) | 2.8µM | 3.2µM | ? | 18µM | 9.5µM | -
O=C(/C=N/NC(=O)c1ccc(Cl)cc1Cl)c1ccccc1 | - | ? | - | . | 2.69µM | .
CCOc1ccc(Cl)cc1S(=O)(=O)N1CCC(C(=O)NCC2CCCO2)CC1 (stereo not given) | - | - | - | . | - | .
CCOc1ccccc1CNS(=O)(=O)c1ccc2[nH]c(=O)ccc2c1 | . | . | . | . | - | .
CC(=O)c1sc(NC(=O)c2ccc(Cl)cc2)nc1C | 3.16µM | 1.41µM | ? | . | ? | .
CC(C)(C)C(=O)N1CCN(c2nc3ccc(Cl)cc3s2)CC1 | 2µM | ? | ? | . | 11µM | .
CN1OC(COC(=O)c2ccccc2)CC1c1ccccc1 (stereo not given) | ? | - | - | - | 6.75µM | -
O=[N+]([O-])c1nn(-c2ccc3c(c2)OCCO3)n(O)c1=Nc1ccc(Cl)cc1 | - | - | - | - | ? | -
O=C(N/N=C/c1c[nH]c2ccccc12)c1ccc2c(c1)OCCO2 | ? | ? | ? | . | 0.95µM | .
O=C(O)C(=O)Nc1nc(-c2ccc3c(c2)OCCO3)cs1 | - | - | - | . | 9.5µM | .
O=C(Nc1ccncc1)C1COc2ccccc2O1 (stereo not given) | - | - | - | . | - | -
CC(=O)c1cccc(NC(=O)NC2CCCCCCC2)c1 | - | - | - | . | 17µM | .
Cc1cccc(NC(=O)Cc2noc3ccccc23)c1 | ? | ? | ? | 13µM | 17µM | -
Cc1cccc(C(=O)Nc2ccc(O)cc2)c1 | ? | ? | - | - | ? | -
O=S(=O)(O)c1cc2oc(-c3ccccc3)nc2c2ccccc12 | - | - | - | . | 9.5µM | .
CC(=O)c1cccc(NC(=O)NC2CCCCC2)c1 | - | - | - | - | ? | -
COc1ccc(-n2nc(C(=O)NCC(=O)N3CCCCCC3)c3ccccc3c2=O)c(OC)c1 | - | - | ? | . | 2.39µM | .
Cc1sc(NC(=O)c2ccc(Br)s2)c(C(N)=O)c1C | ? | ? | ? | 10µM | 1.69µM | -
COC(=O)c1ccc(-c2ccc(F)cc2)nc1C | 3.5µM | 3.5µM | ? | ? | 3.4µM | -
Cc1cc(C(=O)CN2C(=O)C(=O)N(Cc3ccccc3)C2=O)c(C)n1Cc1ccccc1 | . | . | - | . | . | .
CCOC(=O)C1=C[C@@]2(CC)CCCN3CCc4c(n1c1ccccc41)C32 (stereo not given in full) | . | . | . | - | . | -
Cc1ccc(Cn2c(CN3CCC(C(=O)NCCc4ccccc4)CC3)cc3ccccc32)cc1 | . | . | . | . | - | .
COc1cc(C2SC[C@H]3C(=O)N(c4ccccc4)C(=O)N23)cc(OC)c1OC (stereo not given in full) | . | . | . | - | - | .
